Laboratory results taken from PubChem BioAssay (NCI).
This is part of a sample that, as a whole, favours compounds with a hit. Of some 79,000 tested, about 15% had one in any assay. Active and inactive are the calls of the source. No stated cut-off is given here; in the data, active means growth inhibition above about 70%; inactive means the rest.

What was measured:
[1] = NCI Yeast Anticancer Drug Screen. Data for the rad50 strain (AID 155);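 further: 0% = growth of vehicle-only cultures of the same strain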; conditions: S. cerevisiae rad50 strain growth inhibition; at 50.0 µM; stronger effect = higher value
In short: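 Growth of the mutant yeast was measured after compound exposure and referenced to vehicle-treated cultures.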

[2] = NCI Yeast Anticancer Drug Screen. Data for the mec2-1 strain (AID 157); conditions: S. cerevisiae mec2-1 strain, at 50.0 µM, stronger effect = higher value
In short: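 Using mec2-1 yeast: add compound, measure growth, express inhibition versus vehicle-treated cultures.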

[3] = NCI Yeast Anticancer Drug Screen. Data for the sgs1 mgt1 strain (AID 161);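 further: 0% = growth of cultures given vehicle only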; conditions: S. cerevisiae sgs1 mgt1 strain, at 50.0 µM, stronger effect = higher value
In short: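 Yeast cells carrying a defined DNA-repair defect were exposed to test compounds. Growth inhibition was measured relative to vehicle-treated controls.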

[4] = NCI Yeast Anticancer Drug Screen. Data for the cln2 rad14 strain (AID 165);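 further: 0% = growth equal to vehicle treated cultures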; conditions: S. cerevisiae cln2 rad14 strain, at 50.0 µM, stronger effect = higher value
In short: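 Yeast strain cln2 rad14, bearing defects in cell cycle control and DNA repair, serves as the test system; values reflect growth inhibition compared with vehicle.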

[5] = NCI Yeast Anticancer Drug Screen. Data for the bub3 strain (AID 167); conditions: S. cerevisiae bub3 mutant strain, at 50.0 µM, stronger effect = higher value
In short: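 Whole-cell yeast assay. The mutant strain was incubated with compounds, and growth inhibition was determined by comparison with vehicle-treated cells.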

[6] = NCI Yeast Anticancer Drug Screen. Data for the mlh1 rad18 strain (AID 175); conditions: S. cerevisiae mlh1 rad18 strain growth inhibition; at 50.0 µM; stronger effect = higher value
In short: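 Steps: expose repair-defective yeast to compound; measure growth; express inhibition against vehicle-treated controls.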

Measured: growth inhibition

CC[P+](C)(Cc1ccccc1)c1ccccc1 (configuration not stated)
inactive: [1] -0.75% | [2] 1.6% | [3] 22.1% | [4] -3.25% | [5] 9.45% | [6] 21.3%

COc1ccc(/C=C/c2onc3c(=O)n(C)nc(-c4ccccc4)c23)cc1
inactive: [1] -22.4% | [2] -25.1% | [3] -9.2% | [4] -11.4% | [5] -2.55% | [6] -26.2%

CCc1ccccc1NC(=O)C(=O)C(C(=O)c1ccc(OC)cc1)c1ccc(OC)cc1 (configuration not stated)
inactive: [1] 19% | [2] 11.9% | [3] 5.4% | [4] 16.4% | [5] 4.45% | [6] 9.05%

NC(=S)SCCC(=O)N1CCCC1
inactive: [1] -1.25% | [2] -10.1% | [3] -9.55% | [4] -19.6% | [5] -7.35% | [6] -1.7%

CC(=O)OCc1ccc(C)c(COC(C)=O)c1
inactive: [1] 3.45% | [2] -20.6% | [3] -9.4% | [4] 3.8% | [5] 1.1% | [6] -9.4%

N#CCC(=O)c1ccccc1C(=O)O
inactive: [1] -4.45% | [2] -38.8% | [3] 4.7% | [4] 4.65% | [5] -6.2% | [6] 17.6%

NC(CC(=O)Nc1ccc(Cl)cc1)=Nc1ccccc1
inactive: [1] -28.6% | [2] -12.9% | [3] -11.2% | [4] -10.3% | [5] -14.4% | [6] -18.9%

O=C(O)c1ccc(C(=O)Nc2cccc3ccccc23)c(C(=O)O)c1
inactive: [1] -6.9% | [2] 8.4% | [3] -11.9% | [4] 6.35% | [5] 3.55% | [6] -10.2%

N/C(=N\N=C\C1CC2C=CC1C2)NO (configuration not stated)
inactive: [1] 5.3% | [2] -11.4% | [3] -9.8% | [4] -0.05% | [5] -16.6% | [6] -4.55%

CC(=O)Nc1c(OC(C)=O)ccc2cc(Br)ccc12
inactive: [1] -0.15% | [2] 20.9% | [3] 12.4% | [4] -15.2% | [5] -0.25% | [6] 8.85%

O=C(/C=C/c1ccco1)c1ccc(O)c(C(=O)O)c1
inactive: [1] -7.8% | [2] -1.25% | [3] -1% | [4] -39.5% | [5] -26.6% | [6] -2.9%

Nc1ncc(C(=O)O)c(N)n1
inactive: [1] 15.8% | [2] 4.6% | [3] 3.75% | [4] -19.2% | [5] -12.3% | [6] 33.6%

COC(=O)CC1C2(C)C3=C(C)C(c4ccoc4)CC3OC2C2OC(=O)C3(C)C=CC(=O)C1(C)C23 (configuration not stated)
active: [1] 85% | [2] 84.2% | [3] 79.2% | [4] 81% | [5] 82% | [6] 90.3%

O=c1c2ccccc2c2cc3nc4ccc([N+](=O)[O-])cc4c(=O)n3c3cccc1c23
inactive: [1] -0.15% | [2] -2.65% | [3] -15.7% | [4] 6.15% | [5] -4.9% | [6] -10.4%

O=C(O)c1ccc2ccc(F)cc2c1Cc1ccccc1
inactive: [1] -4.15% | [2] -10.2% | [3] 12.9% | [4] 8.3% | [5] -1.4% | [6] -16.5%

CCOC(=O)c1c(C)csc1NC(=O)CSCC(=O)OC
inactive: [1] 10.2% | [2] -4% | [3] 30.5% | [4] 19.9% | [5] 41% | [6] 31.6%

CCC1C2C=CC(CC2)N1S(=O)(=O)c1ccc(C)cc1 (configuration not stated)
inactive: [1] -0.7% | [2] -9.1% | [3] 10.8% | [4] 30% | [5] 13.2% | [6] -6.05%

CC(C)N(Cc1ccccc1)C(=O)Nc1ccc(Cc2ccc(NC(=O)N(Cc3ccccc3)C(C)C)cc2)cc1
inactive: [1] -0.7% | [2] -12.3% | [3] 0.35% | [4] 18.4% | [5] -10.1% | [6] -8.3%

O=C(O)c1[nH]c(=O)[nH]c(=O)c1C(=O)O
inactive: [1] -20.6% | [2] 0.55% | [3] -15.1% | [4] 18.8% | [5] -17.6% | [6] -15%

COC(=O)N/N=C/c1cccnc1
inactive: [1] 2.05% | [2] -6.6% | [3] -3.05% | [4] -72.2% | [5] 9.8% | [6] -26.8%

CN(NC(=O)/C(=C\c1ccccc1Cl)NC(=O)c1ccccc1)c1cn[nH]c(=O)c1Cl
inactive: [1] -13.2% | [2] -11.8% | [3] -16.4% | [4] 9.1% | [5] -3.75% | [6] -6.85%

CC1(C)C(=O)C(=Cc2ccco2)C1=O
inactive: [1] -18.9% | [2] 0.85% | [3] -23.4% | [4] 3.2% | [5] -14.2% | [6] 13%

OC1C2CC3C(C2)C13 (configuration not stated)
inactive: [1] -25.6% | [2] -12.6% | [3] 2.25% | [4] 4.8% | [5] -18.4% | [6] -25.8%

Cc1ccccc1OS(=O)(=O)c1ccc(Br)cc1
inactive: [1] -4.2% | [2] 13.8% | [3] -4.15% | [4] -107% | [5] 24.8% | [6] -15.8%

NC(=O)C1CCCCC1C(N)=O (configuration not stated)
inactive: [1] -15% | [2] -20.1% | [3] -25.6% | [4] -29.5% | [5] -27.8% | [6] -15.3%

CCCCC1(O)c2ccc3ccccc3c2C(O)(CCCC)c2cccc(-c3ccccc3)c21 (configuration not stated)
inactive: [1] 24.1% | [2] -0.05% | [3] 10.2% | [4] -1.75% | [5] -3.15% | [6] 38.8%

Cc1ccc(C(=O)N/N=C/c2ccc(N(C)C)cc2Cl)cc1
inactive: [1] 39.5% | [2] 20.2% | [3] 16.4% | [4] 22.9% | [5] 61% | [6] 21.9%

COc1cc(O)c(C(C)=O)c2c1C=CC(C)(C)O2
inactive: [1] -4.95% | [2] -47.1% | [3] -19.9% | [4] -16.8% | [5] -13.8% | [6] -14.7%

Cc1ccccc1N=Cc1ccc(N(CCC#N)S(=O)(=O)c2ccccc2)cc1
inactive: [1] 11.7% | [2] -8.3% | [3] 19.9% | [4] 18.7% | [5] 0.95% | [6] 15%

CC(C)C1N=C(N)N=C(N)N1c1ccc(Cl)c(Cl)c1 (configuration not stated)
inactive: [1] 17.4% | [2] 10.1% | [3] 8% | [4] -16.9% | [5] 5.25% | [6] 6.6%

CCCCCCCCCC(=O)N/N=C/c1ccncc1
inactive: [2] 23.1% | [4] 9.35% | [5] 26.2%
active: [1] 97.2% | [3] 98.8% | [6] 98.3%

O=C(O)CSCC(=O)c1ccccc1
inactive: [1] -2.1% | [2] -16.4% | [3] -43.2% | [4] -29.1% | [5] -53.4% | [6] -16.6%

CON[N+]([O-])=NC(C)C
inactive: [1] 27.6% | [2] 6.3% | [3] 21.6% | [4] 11.5% | [5] 17% | [6] 21.8%

COc1ccc2c(c1OC)C(=O)C2
inactive: [1] -21.1% | [2] 12.1% | [3] -20.9% | [4] 9% | [5] -16.8% | [6] -2.35%

O=c1[nH]/c(=C/c2ccc3c(c2)OCO3)c(=O)[nH]/c1=C/c1ccc2c(c1)OCO2
inactive: [1] -24.2% | [2] -20% | [3] -22.8% | [4] -13% | [5] -34.4% | [6] 20.2%

CCN(CC)CCCNc1c2ccccc2nc2ccccc12
inactive: [1] 13.7% | [2] 22.8% | [3] 9.2% | [4] 51.6% | [5] -8.1% | [6] 7%

CC(=O)CC(=O)Nc1ccc(-c2ccccc2)cc1
inactive: [1] 19.7% | [2] 3.95% | [3] 18.1% | [4] -16.2% | [5] -6.9% | [6] -0.35%

Nc1ccc(S(=O)c2ccc(N)cc2)cc1
inactive: [1] 27.9% | [2] -14.1% | [3] 8.25% | [4] 20.8% | [5] 18.6% | [6] 33.1%

CCCCC(C(=O)O)C(=O)O
inactive: [1] -15.3% | [2] -13.4% | [3] -21.8% | [4] 1.1% | [5] -2.05% | [6] -18.4%

COCNC(=O)NCC(F)(F)C(F)(F)C(F)(F)C(F)(F)C(F)(F)C(F)(F)C(F)(F)F
inactive: [1] -9.9% | [2] 7.6% | [3] -1.2% | [4] 15.9% | [5] -5.7% | [6] 28.5%

O=C1c2cc(Cl)ccc2NC(O)c2cccn21 (configuration not stated)
inactive: [1] 3.45% | [2] 1.8% | [3] -4.3% | [4] -20.9% | [5] -11.4% | [6] -0.55%

CCCCCCC1CCC(=O)CC1
inactive: [1] 31.9% | [2] 4.3% | [3] -14.6% | [4] -10.1% | [5] -7.3% | [6] 34.5%
